BRCT PPI green: inhibitors of human BRCA1 BRCT-phosphoprotein interaction (green fluorophore); hit rate 0.05% among 75,000; Potency, µM (top dose mostly 76.9 µM), for the others: top-dose activity change, negative = inhibition, usual class: inhibitors; BRCA1 BRCT-phosphopeptide binding, green fluorescence polarization;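 also: potency is read from the fitted curve at half-maximal effect; plate controls were peptide without protein for full effect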
Target sequence (P38398 whole entry, looked up): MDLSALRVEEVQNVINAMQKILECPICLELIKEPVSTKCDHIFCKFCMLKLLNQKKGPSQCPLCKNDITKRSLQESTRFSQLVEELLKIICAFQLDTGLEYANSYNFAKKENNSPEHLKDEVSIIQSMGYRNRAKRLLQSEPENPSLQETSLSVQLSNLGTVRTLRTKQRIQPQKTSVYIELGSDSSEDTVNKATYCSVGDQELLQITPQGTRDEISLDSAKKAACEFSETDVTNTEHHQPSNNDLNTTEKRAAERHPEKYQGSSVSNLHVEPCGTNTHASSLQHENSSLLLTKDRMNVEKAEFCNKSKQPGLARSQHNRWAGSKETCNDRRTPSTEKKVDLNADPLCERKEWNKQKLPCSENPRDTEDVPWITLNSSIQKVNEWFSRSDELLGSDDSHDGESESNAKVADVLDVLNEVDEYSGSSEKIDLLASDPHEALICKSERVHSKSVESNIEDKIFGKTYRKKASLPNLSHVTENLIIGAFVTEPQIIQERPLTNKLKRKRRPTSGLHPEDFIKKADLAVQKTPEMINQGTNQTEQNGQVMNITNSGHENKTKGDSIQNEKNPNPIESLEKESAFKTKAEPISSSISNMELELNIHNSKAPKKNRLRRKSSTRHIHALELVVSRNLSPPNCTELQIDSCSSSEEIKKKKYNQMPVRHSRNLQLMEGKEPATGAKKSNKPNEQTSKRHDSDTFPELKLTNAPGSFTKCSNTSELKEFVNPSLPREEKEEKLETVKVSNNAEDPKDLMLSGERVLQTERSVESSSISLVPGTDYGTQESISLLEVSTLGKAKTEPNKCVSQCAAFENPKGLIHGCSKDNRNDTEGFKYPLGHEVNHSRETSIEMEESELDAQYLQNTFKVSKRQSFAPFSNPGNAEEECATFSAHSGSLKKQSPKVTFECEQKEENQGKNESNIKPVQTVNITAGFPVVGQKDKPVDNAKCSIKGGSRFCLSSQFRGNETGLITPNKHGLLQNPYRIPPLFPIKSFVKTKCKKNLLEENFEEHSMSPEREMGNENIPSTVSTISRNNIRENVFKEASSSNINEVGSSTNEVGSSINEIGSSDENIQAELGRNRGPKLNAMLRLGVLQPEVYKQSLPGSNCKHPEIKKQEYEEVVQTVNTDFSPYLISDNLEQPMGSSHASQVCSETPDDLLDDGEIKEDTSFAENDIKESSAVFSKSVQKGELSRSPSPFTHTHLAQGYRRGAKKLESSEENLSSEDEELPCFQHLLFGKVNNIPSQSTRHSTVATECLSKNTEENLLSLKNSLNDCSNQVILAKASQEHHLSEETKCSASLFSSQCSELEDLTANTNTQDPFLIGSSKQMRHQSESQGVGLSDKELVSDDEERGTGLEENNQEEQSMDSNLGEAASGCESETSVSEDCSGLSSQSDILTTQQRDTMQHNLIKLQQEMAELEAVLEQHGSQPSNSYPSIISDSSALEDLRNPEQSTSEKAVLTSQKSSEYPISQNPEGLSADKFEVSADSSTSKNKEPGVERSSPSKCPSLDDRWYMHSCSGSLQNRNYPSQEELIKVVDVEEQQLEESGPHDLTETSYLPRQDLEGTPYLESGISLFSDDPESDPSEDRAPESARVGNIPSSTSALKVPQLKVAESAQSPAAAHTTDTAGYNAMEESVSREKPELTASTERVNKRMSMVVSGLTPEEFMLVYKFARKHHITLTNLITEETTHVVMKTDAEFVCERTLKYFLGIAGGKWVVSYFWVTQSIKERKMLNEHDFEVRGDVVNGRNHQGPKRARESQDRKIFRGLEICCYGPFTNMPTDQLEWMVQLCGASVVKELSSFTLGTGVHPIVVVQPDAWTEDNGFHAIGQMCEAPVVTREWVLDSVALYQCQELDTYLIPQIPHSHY
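Fluorescence polarization: His-tagged BRCT (~35 kDa BRCA1 C-terminus, 250 nM) bound to 100 nM fluorescein-labeled phosphorylated 10-aa BACH1 peptide, pH 7.3 phosphate buffer with DTT and Tween 20. Compounds incubated 12 min at room temperature; inhibition read as lowered polarization.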
HEK293 cAMP cs: raises cAMP in parental HEK293 cells, TSHR agonist counter-screen; Potency, µM (top dose mostly 57.1 µM), inactives show at the highest dose activation, most hits filed as activators; parental HEK293 CNG cAMP sensor, membrane potential fluorescence; hit rate 2.5% among 73,000; also: potency is read from the fitted curve at half-maximal effect; % of control where 0% means no effect; nearly all actives have a fitted effect of over 55% in size
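Parental HEK 293 cells stably expressing a modified CNG channel (no TSHR) report cAMP rise as membrane depolarization. Membrane potential dye with 100 uM RO 20-1724 was loaded for 60 min at room temperature, then compound added for 30 min; fluorescence read at 590 nm.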
TSHR ag: TSH receptor (human) agonism. P16473. HEK293-CNG-TSHR cells (CNG channel as cAMP sensor), membrane potential dye, cAMP. Potency, µM (titrated, usually from 57.1 µM), without a hit: at the top dose activation, most hits filed as activators. hit rate 0.48% among 73,000; active = well fitted activation curve with a large enough effect in the main read-out, with a control signal flat, not every such curve was filed as active; inconclusive = small, poorly fitted or top-dose-only effect, or a change in a side signal; inactive = no such curve, though single readings can be large or run the other way; % of control where 0% means no effect;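 also: the control signal comes from parental cells without the receptor; potency is read from the fitted curve at half-maximal effect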
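HEK 293 cells stably expressing TSHR and a modified CNG channel, with CNG-only parental cells as counterscreen, were preloaded 60 min at room temperature with membrane potential dye containing 100 uM RO 20-1724. Compound exposure was 30 min, and depolarization was read as fluorescence at 590 nm.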
DNA Pol III inh: inhibitors of bacterial DNA polymerase III holoenzyme. reconstituted DNA polymerase III holoenzyme replication, biochemical. Potency, µM (doses to about 57.1 µM), for inactives: at the top dose activity change, negative = inhibition. hit rate 0.25% among 71,000. AID 603; also: potency is read from the fitted curve at half-maximal effect; % is scaled to controls: 0 for no effect and ±100 for the full control effect
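Reconstituted *E. coli* holoenzyme (0.35 nM Pol III, 1 nM beta, 154 nM SSB, 2 nM primase) was preincubated with compound for 15 min at RT. Synthesis on 1.4 nM ssM13Gori ran 35 min, then was stopped with PicoGreen/EDTA and read as dsDNA fluorescence.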
YjeE inh: inhibitors of E. coli YjeE (TsaE); AID 605; Potency, µM; purified YjeE enzyme, qHTS inhibition assay; hit rate 0.05% among 71,000; P0AF67
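Purified YjeE (10 uM) with BODIPY Texas Red-labeled ADP probe (2 uM); compounds pin-transferred, 15 min at room temperature. Binding inhibition read as decreased fluorescence polarization; ADP titration as control.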
BRCT PPI red: BRCT-phosphoprotein interaction inhibition (red fluorophore); P38398; BRCT-phosphopeptide binding, red fluorescence polarization; Potency, µM (titrated, usually from 76.9 µM), without a hit: at the highest dose activity change, negative = inhibition, usual class: inhibitors; hit rate 0.03% among 75,000; also: % is scaled to controls: 0 for no effect and ±100 for the full control effect
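Rhodamine-labelled pBACH1 10-mer (100 nM) bound to BRCT domain (100 nM) at pH 7.3; compounds incubated 12 min room temperature, polarization read. Free peptide defines full inhibition; unlabelled decapeptide titrated as control.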
* marks the source's active call; other numbers are inactive results; i = inactive; ? = inconclusive; / = no result shown; ! = not active in a repeat; [ ] = remark or other dose. Most compounds without a hit are left out; they make up all but 3.2% or so of the library. Unless noted, calls follow the shape of the dose curve; as a rule, active = well fitted curve in the direction sought with a large enough effect; inconclusive = small, poorly fitted or top-dose-only effect, or another doubt; inactive = no such curve, though single readings can be large; an effect the other way counts as inactive or inconclusive.

SMILES	BRCT PPI green	HEK293 cAMP cs	TSHR ag	DNA Pol III inh	YjeE inh	BRCT PPI red
c1ccc2c[n+](CCCC[n+]3ccc4ccccc4c3)ccc2c1	-2%[15.4 µM]	2%[11.4 µM]	-1%[11.4 µM]	-12%[11.4 µM]	i	0%[15.4 µM]
COc1ccc(CNc2ccnc(-c3c(C)noc3C)n2)c(OC)c1	0%	30%	/	-1%	i	0%
CO[C@H]1COC(=O)[C@@H](C)COC(=O)[C@H](C)NC(=O)C/C=C\[C@H]1C	-2%[15.4 µM]	-2%[11.4 µM]	2%[11.4 µM]	/	/	2%[15.4 µM]
Cc1ccc2cc(CN(Cc3cccs3)C(=O)c3ccco3)c3nnnn3c2c1C	0%	?	?	-4%	i	0%
CCCn1c(SCC(=O)Nc2nnc(CC)s2)nc2c1c(=O)n(C)c(=O)n2C	-1%	8%	4%	-7%	i	1%
COC(=O)[C@H](NC(=O)c1cc(-c2ccccc2)nc2ccccc12)c1ccccc1	2%	13µM*	?	2%	i	-3%
CCN(CC)S(=O)(=O)c1ccc(N2CCCC2)c(C(=O)OCC(=O)/C(C#N)=C(\C)N)c1	0%	15%	25µM*	-1%	i	0%
COc1ccc2[nH]c(=O)c(CN(C(C)=O)c3cccc(C)c3)cc2c1	-2%	7%	0%	-3%	i	0%
COc1cccc(OCc2nnc(SCC(=O)OC3CCCCC3)n2C)c1	-1%	16µM*	?	-2%	i	-3%
COc1ccc(C2=Nn3c(nnc3-c3ccccc3OC)SC2)cc1OC	3%	25%	10µM*	-9%	i	9%
COc1cccc(C2NC(C(=O)O)CCC2C)c1 (configuration not stated)	0%[15.4 µM]	-4%[11.4 µM]	2%[11.4 µM]	/	/	0%[15.4 µM]
Cc1ccnc(SCC(=O)Nc2sc3c(c2C#N)CCCC3)n1	2%	20µM*	?	-2%	i	2%
CS(=O)(=O)Nc1cccc(-c2nc(Nc3ccc(F)cc3)c3ccccc3n2)c1	2%	19%	25µM*	2%	i	2%
O=C1CCCC=C1[C@H](O)CCCCBr	-1%[15.4 µM]	3%[11.4 µM]	3%[11.4 µM]	/	/	2%[15.4 µM]
COCCn1c(=O)c(-c2cccc(C#N)c2)nc2cnc(Nc3ccccc3)nc21	-5%	0.25µM*	?	-4%	i	0%
O=C(CSc1nnc(-c2ccco2)n1Cc1ccccc1)c1ccc(F)cc1	-2%	25µM*	?	0%	i	1%
COc1cccc(-c2nc(CS(=O)(=O)CC(=O)NCc3ccccc3)c(C)o2)c1	-1%	?	?	0%	i	0%
CCC(=O)O[C@H]1C(O[C@@H]2C(C)[C@H](O[C@H]3C[C@@](C)(OC)C(O)C(C)O3)C(C)C(=O)OC(CC)[C@@](C)(O)C(O)[C@H](C)C(=O)C(C)C[C@]2(C)O)OC(C)CC1N(C)C (some centres not stated)	0%[3.08 µM]	/	/	/	/	-6%
Cc1cnc(CNc2cc(-c3ccccc3CN(C)C)ncn2)cn1	-1%	?	?	-6%	i	-2%
Oc1ccc(Nc2nc(N3CCCC3)c3ccccc3n2)cc1	-2%	-53%	?	32µM*	i	-4%
CN1CCN(c2ncc3nc(-c4cccc(C#N)c4)c(=O)n(C)c3n2)CC1	-3%	?	?	-5%	i	0%
Nc1nonc1-c1nc2ccccc2n1Cc1ccc(Cl)cc1	-1%	16µM*	?	6%	i	0%
COc1cccc(N(C(=O)c2cccs2)c2nc3ccccc3s2)c1	-3%	13µM*	?	0%	i	-2%
O=C(Nc1cccc2c1CCCC2)c1ccc(Br)o1	-1%	25µM*	?	-2%	i	-3%
COc1cc(C2Nc3cccc4cccc(c34)N2)cc(OC)c1O	-4%	-2%	-10%	0%	i	-2%
SMILES	BRCT PPI green	HEK293 cAMP cs	TSHR ag	DNA Pol III inh	YjeE inh	BRCT PPI red
Oc1ccc2ccccc2c1CN(Cc1c(O)ccc2ccccc12)C1CCCCC1	0%[15.4 µM]	-1%[11.4 µM]	1%[11.4 µM]	-4%[11.4 µM]	i	-3%[15.4 µM]
COc1cc(CN(C(=O)c2ccco2)c2ccc(C)cc2)ccc1O	0%	23%	20%	-2%	i	-2%
O=C(c1cc2ccccc2cc1OCC(O)CN1CCCCC1)N1CCCCC1 (configuration not stated)	1%	?	?	-1%	i	0%
CC(C)c1nc(N2CCN(C(=O)c3ccco3)CC2)c2c3c(sc2n1)CCCC3	2%	19%	10µM*	-4%	i	0%
CCOc1ccccc1CN(Cc1ccco1)S(=O)(=O)c1ccc(-n2cnnn2)c(OC)c1	-2%	10µM*	?	-3%	i	-3%
Cc1ccccc1-c1nc(CS(=O)(=O)CC(=O)NCc2ccccc2)c(C)o1	-1%	27%	16µM*	-1%	i	0%
CCC(=O)Nc1nonc1-c1nc2ccccc2n1Cc1ccccc1	-3%	20µM*	?	4%	i	-1%
COC(=O)[C@@]1(Cc2ccc(F)cc2)[C@H]2c3cc(C(=O)N4CCCC4)n(Cc4ccc(C)o4)c3C[C@H]2CN1C(=O)c1ccccc1	4%	32µM*	?	12%	i	-1%
O=c1c(CCc2ccccc2)nc2cnc(Nc3ccccc3)nc2n1Cc1cccs1	5%	1.3µM*	?	-12%	i	0%
COc1ccc2nc3c(cc2c1)Cc1ccccc1-3	-2%	25µM*	?	-13%	i	-1%
Cc1cc(-c2ccc(N=Nc3ccc4c(S(=O)(=O)O)cc(S(=O)(=O)O)c(N)c4c3O)c(C)c2)ccc1N=Nc1ccc2c(S(=O)(=O)O)cc(S(=O)(=O)O)c(N)c2c1O	32µM*	-19%	-30%	7.9µM*	79µM*	?
CCOc1ccc(-c2nnc3sc(COc4ccc(C)cc4)nn23)cc1	0%	20µM*	?	5%	i	2%
COc1ccccc1-c1cncnc1NCCN1CCOCC1	-5%	7%	1%	3%	i	2%
COC(=O)[C@@]1(Cc2ccccc2)[C@H]2c3cc(C(=O)N4CCCC4)n(Cc4ccc(C(F)(F)F)nc4)c3C[C@H]2CN1C(=O)c1ccccc1	1%	1.6µM*	?	-8%	i	1%
Cc1cc(NC(=O)c2cc(-c3cccnc3)nc3c(C)c(C)ccc23)no1	2%	25µM*	?	-8%	i	0%
Cc1cccc(N(C(=O)Cn2nnc3ccccc32)C(C(=O)NCc2ccco2)c2ccncc2)c1C (configuration not stated)	-1%	4%	11%	?	i	0%

Screening results from PubChem BioAssay.
